Here are results for 69 molecules from ChEMBL document CHEMBL4513216, “Probing the Open Global Health Chemical Diversity Library for Multistage-Active Starting Points for Next-Generation Antimalarials” (ACS Infect Dis, 2020).

In all, about 68,000 compounds went through this assay and about 2,700 (4%) showed an effect of 50% or more. The sample holds strong results, similar compounds and a random draw of the others, so the mix is not that of the screen.

This test relates to Plasmodium berghei. Nature of the test: Screen against P. berghei liver stage (PbLuc), transformed with Luciferase, at 2uM. Particulars: tested at 2 uM. It counts as functional, HepG2.
As for `CC(Cn1cccn1)NC(=O)NCCc1cccnc1` (centres undefined), the INHIBITION is on record as 10.53%. The value for `Cc1cc(CS(=O)(=O)NC2CCCCC2)on1` was 35.46%; that for `CNC(=O)[C@@H](c1ccccc1OC)N1CCC[C@H]1C(=O)N1CC[C@@H](O)C1` was 50.91%; that for `CC(C)Nc1nc2c(c(NC3CC3)n1)CCN(C1CCOCC1)CC2` was 4.95%.

Regarding `COc1cccc(CN(Cc2ccco2)Cc2cnc(C)n2C)c1`, the INHIBITION was determined as -4.04%.

In the case of `CC(C)[C@@H]1CN(Cc2cnc(C3CCCCC3)nc2)C[C@H]1N(C)C`, the INHIBITION stood at -1.57%. Regarding `COc1cccc2c1OCC(C(=O)N(Cc1ccncc1)CC(C)C)C2` (centres undefined), the INHIBITION was found to be 17.2%. To `Cc1cc(CN2CCCC(Cn3cncn3)C2)no1` (centres undefined) belongs -50.13%.

Turning to `CCn1c(C)cc(C(=O)NCc2cccc(NS(C)(=O)=O)c2)c1C`, the INHIBITION was -6.29%.

Turning to `Cc1ncsc1CN1CCn2c(COc3cccnc3)cnc2C1C` (centres undefined), the INHIBITION is recorded as -48.36%. Regarding `CN(Cc1ccccc1)CC(O)Cn1cnc2cc(F)ccc2c1=O` (centres undefined), the INHIBITION was -75.13%. To `COc1ccc(-c2noc(C3CC(C(C)C)=NO3)n2)cc1` (centres undefined) belongs 7.37%. Turning to `CN1CC[C@H]2OCC[C@@]2(C(=O)NCCc2ccccn2)C1`, the INHIBITION is listed as 23.81%.

Consider `Nc1ncccc1C(=O)NCc1ccc(Br)cc1`, for which the INHIBITION is given as 49.69%. To `CS(=O)(=O)CCN1CCC(Nc2c(Cl)cccc2C#N)CC1` belongs -23.01%. The value for `CC(C(=O)Nc1ccnn1C(C)C)N1CCc2nn(C)c(=O)cc2C1` (centres undefined) was -15.38%; that for `COc1cc(N2CCC(c3nccn3Cc3ccccn3)CC2)ncn1` was 53.19%; that for `CN(C)C(=O)COCC1CN(Cc2ccco2)Cc2ncn(C)c21` (centres undefined) was -45.9%. To `C[C@@H]1CN(C2CCN(c3ccccc3F)CC2)C[C@]1(C)O` belongs 43.44%. As for `CCc1nc(CN(C)C2CCN(CCNS(=O)(=O)CC)C2)no1` (centres undefined), the INHIBITION is reported as 20.71%. To `Cc1noc(C)c1CN1CC2(CCCCN2c2cncnc2)CC1=O` (centres undefined) belongs 50.32%.

In the case of `OCCOCc1n[nH]c2c1CN(Cc1ccco1)C2`, the INHIBITION is reported as 8.99%. The value for `Nc1nccc(NCc2cc3n(n2)CCCN(C(=O)C2CCC2)C3)n1` was 4.47%. To `O=C(NCC1CCOC1)c1cc(-c2ccc(F)cc2)[nH]n1` (centres undefined) belongs -22.69%.

On to `CN(C)C(=O)CCS(=O)(=O)Cc1cc(Cl)c2c(c1)OCO2`, for which the INHIBITION was determined as 66.2%. To `COc1ccc(C(O)CN2CC(n3nc(C)cc3C)C2)cc1` (centres undefined) belongs -1.02%; to `Cc1ncc(CNCC(C)O)c2cc(C(=O)c3ccc(Br)cc3)oc12` (centres undefined), -4.01%. To `Cc1c(-c2cc(C(=O)N3CCc4ncc(Cl)cc4C3)on2)cnn1C` belongs -30.88%; to `COCCN1CCCC2(CCN(c3nccnc3N(C)C)C2)C1=O` (centres undefined), -38.59%.

For `CCn1c(C2CCN(C(=O)c3ccc4cc[nH]c4c3)CC2)n[nH]c1=O`, the INHIBITION turned out to be -9.71%.

On to `Cc1cccc(CN(Cc2ccc(C)o2)C2CC(C)(C)NC(C)(C)C2)n1`, for which the INHIBITION was 29.73%. The value for `Cc1cccc(C(C(=O)N(C)CCc2cn[nH]c2)N(C)C)c1` (centres undefined) was 67.28%. Turning to `Cc1cnc2c(c1NCc1ccncc1)c(=O)n(C)c(=O)n2C`, the INHIBITION was 29.42%. As for `Cc1ccc(C(=O)NCCN2CCOCC2)cc1N(C)S(C)(=O)=O`, the INHIBITION was 70.2%. The value for `CC(=O)N1CCN(c2cc(CCNC(=O)C(C)C)nc(C3CC3)n2)CC1` was 27.39%; that for `CC(C(=O)N1CCn2cncc2C1)N1C[C@@H](C)O[C@@H](C)C1` (some centres undefined) was -28.11%; that for `CN1[C@@H](C(=O)NCC2CC2)C[C@H]2CN(Cc3ccsc3)C[C@H]21` was 1.29%.

For the molecule `CC(=O)N(C)CC(=O)Nc1ccc(C)cc1OCc1ccccc1`, the INHIBITION was determined as 50.03%. The value for `Cc1ccc(N2CCC3(CN(Cc4cccs4)CCC3(F)F)C2)nn1` (centres undefined) was -17.41%; that for `Cc1cnn(CCNCc2ccc(OCc3cccnc3)cc2)c1` was 88.86%; that for `CN1CC2(CCN(C(=O)COc3ccc(Cl)cc3Cl)CC2)OC1=O` was 16.37%.

As for `CC(C)NC(=O)c1ccc(NC(=O)NC(C)c2ccccn2)cc1` (centres undefined), the INHIBITION is 2.26%. `CCn1nc(C)c(NC(=O)CN2CC[C@@H](F)C2)c1C`: the INHIBITION worked out at -28.65%.

Turning to `COCc1cncc2c1CCN(C(=O)c1ccoc1C)C2`, the INHIBITION stood at 34.02%. The value for `O=C(NC1CCCN(c2ncccn2)C1)c1ccoc1` (centres undefined) was 36.98%; that for `COc1cccc2c(=O)n(CCN3CCNCC3)cnc12` was 50.61%. For the molecule `O=C(O)[C@@H]1CN(C(=O)c2ccc(O)cc2)C[C@H]1c1cccc(F)c1`, the INHIBITION was 38.65%. In the case of `CC(C)C(c1cccnc1)N(C)C(=O)Cc1ccc(O)cc1` (centres undefined), the INHIBITION amounted to 39.44%.

As for `Cc1ccc(CN2CCN(C(=O)c3ccc(Br)o3)CC2)cc1`, the INHIBITION was 45.77%. To `CC(C)Oc1ncccc1CNC(=O)N1CCOCC1` belongs -10.84%; to `Cc1cnc(N2Cc3cnn(Cc4ccc(F)cc4)c3C2)nc1N(C)C`, 41.78%. As for `Cc1cnn(CC(C)NCc2ccccc2OCc2cccnc2)c1` (centres undefined), the INHIBITION amounted to 50.05%. With `CN1CCC(N(Cc2ccncc2)Cc2nc3c(s2)CCCC3)CC1`, the INHIBITION is reported as -1.15%. To `CC1CCCCN1C(=O)c1nc2c(n1C(C)C)CCN(C)C2` (centres undefined) belongs -19.99%; to `CCC(CC)c1nnc(NC(=O)N2CCCC(NC(C)=O)C2)s1` (centres undefined), 56.49%. Regarding `O=C(NCCNCc1cccc2c1OCCCO2)C1CCCC1`, the INHIBITION stood at 77.72%.

Turning to `O=C(C(CNCc1cccnc1)c1ccccc1)N1CCOCC1` (centres undefined), the INHIBITION is 17.33%. For the molecule `Cc1cccc(CNc2nnc(C(C)C)o2)c1`, the INHIBITION is listed as 3.62%. To `Cn1cnc2c1CCN(CCCOc1ccc(C#N)cc1)C2` belongs 40.29%; to `O=C1NCCN(Cc2ccccc2)C1CC(=O)N1CCc2n[nH]cc2C1` (centres undefined), 50.32%; to `COCc1cc(CC2(NCc3ccccc3Cl)COC2)no1`, 27.54%. The value for `CC1CCN(CC(=O)N(C)CCc2noc(C3CC3)n2)C1=O` (centres undefined) was 27.73%; that for `CN(C)C(=O)CN1CCC2(CCN(S(C)(=O)=O)CC2)C1=O` was 39.73%; that for `c1cc(CNCC2OCCc3cn(CC4CCOCC4)nc32)ccn1` (centres undefined) was -66.93%. The value for `CC(CCc1ccco1)NC(=O)Nc1cc(C(F)(F)F)c[nH]c1=O` (centres undefined) was 57.95%; that for `CC(C)n1c(=O)[nH]c2cn(-c3ccc(Br)cc3)c(=O)n21` was 22.07%; that for `Cc1nc(C)c(CC(=O)N2C[C@@H](C(=O)O)[C@H](c3ccncc3)C2)s1` was 56.78%.

Regarding `CN(C)C(=O)CCN1CC(c2ccccc2)(c2ccccc2)CCC1=O`, the INHIBITION is listed as 64.08%.

For `Cc1nc(CNCC2CN(C)CCO2)cs1` (centres undefined), the INHIBITION is listed as -50.23%.
